Experimental data from PubChem BioAssay (NCI).
Compounds without any hit were thinned out: in the full panel of roughly 83,000, 20% have a hit.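 96-well plates, one dose, 48 hours. Percent growth reported; active if below 10.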 A number with no mark means an inactive call. Calls of active or inactive are those of the source.

How the values were obtained:
Experiment in all cases: NCI-60 one-dose screen, 48 h (100 = growth as untreated, 0 = no growth, -100 = all killed)
Details in all cases: 10 µM unless noted
DU-145 prostate = tested on: DU-145 prostate
K-562 leukemia = tested on: K-562 leukemia
MALME-3M melanoma = tested on: MALME-3M melanoma
MDA-MB-231 breast = tested on: MDA-MB-231 breast
RXF 393 renal = tested on: RXF 393 renal
SF-268 CNS = tested on: SF-268 CNS
SF-295 CNS = tested on: SF-295 CNS
UACC-257 melanoma = tested on: UACC-257 melanoma
M14 melanoma = tested on: M14 melanoma
HCT-15 colon = tested on: HCT-15 colon
HT29 colon = tested on: HT29 colon
SNB-75 CNS = tested on: SNB-75 CNS
SNB-19 CNS = tested on: SNB-19 CNS
U251 CNS = tested on: U251 CNS
PC-3 prostate = tested on: PC-3 prostate
SK-MEL-5 melanoma = tested on: SK-MEL-5 melanoma
UACC-62 melanoma = tested on: UACC-62 melanoma
LOX IMVI melanoma = tested on: LOX IMVI melanoma
SK-MEL-28 melanoma = tested on: SK-MEL-28 melanoma

With `COc1cc(/C=N/N(C)C)ccc1O` the growth (DU-145 prostate) was 110%, the growth (K-562 leukemia) was 101% and the growth (MALME-3M melanoma) was 105%. The growth (MDA-MB-231 breast) was 93.1%, the growth (RXF 393 renal) was 105% and the growth (SF-268 CNS) was 101%. It also gave a growth (SF-295 CNS) of 104%, a growth (UACC-257 melanoma) of 89.1% and a growth (M14 melanoma) of 108%. It also gave a growth (HCT-15 colon) of 105%, a growth (HT29 colon) of 93.8% and a growth (SNB-75 CNS) of 103%. For the same compound, the growth (SNB-19 CNS) was 99%, the growth (U251 CNS) was 81.8% and the growth (PC-3 prostate) was 90%. It also gave a growth (SK-MEL-5 melanoma) of 99.5%, a growth (UACC-62 melanoma) of 90.1% and a growth (LOX IMVI melanoma) of 108%. The growth (SK-MEL-28 melanoma) was 114%.
For `Oc1cc(O)c2c(=S)cc(-c3ccc(Cl)cc3)oc2c1`, the growth (DU-145 prostate) was 36.9%, the growth (K-562 leukemia) was 28.2% and the growth (MALME-3M melanoma) was 22.7%. It also gave a growth (MDA-MB-231 breast) of 21.6%, a growth (RXF 393 renal) of 64.6% and a growth (SF-268 CNS) of 36.8%. The growth (SF-295 CNS) was 91.4%, the growth (UACC-257 melanoma) was 32.9% and the growth (M14 melanoma) was 31.4%. The growth (HCT-15 colon) was 25.4%, the growth (HT29 colon) was 92.8% and the growth (SNB-75 CNS) was 48.3%. The growth (SNB-19 CNS) was 17.5%, the growth (U251 CNS) was 19.6% and the growth (PC-3 prostate) was 28.4%. The growth (SK-MEL-5 melanoma) was 3.09% (active), the growth (UACC-62 melanoma) was 22.6% and the growth (LOX IMVI melanoma) was 38.6%.
`COc1ccc2nc3cc(Cl)ccc3c(NCCNCC(O)CO)c2c1` (stereo not given) gave a growth (DU-145 prostate) of 31.6%, a growth (K-562 leukemia) of 10.8% and a growth (MALME-3M melanoma) of 28.7%. For the same compound, the growth (MDA-MB-231 breast) was 20%, the growth (RXF 393 renal) was 9.56% (active) and the growth (SF-268 CNS) was 28.8%. For the same compound, the growth (SF-295 CNS) was 45.6%, the growth (UACC-257 melanoma) was 32.5% and the growth (M14 melanoma) was 28%. The growth (HCT-15 colon) was 73.4%, the growth (HT29 colon) was 6.37% (active) and the growth (SNB-75 CNS) was 42.1%. The growth (SNB-19 CNS) was 35.7%, the growth (U251 CNS) was 17.3% and the growth (PC-3 prostate) was 21.4%. For the same compound, the growth (SK-MEL-5 melanoma) was 35.3%, the growth (UACC-62 melanoma) was 11% and the growth (LOX IMVI melanoma) was -55.2% (active). The growth (SK-MEL-28 melanoma) was 30.8%.
With `Cn1c(=O)c2c(ncn2CC[N+](C)(C)C)n(C)c1=O` the growth (DU-145 prostate) was 104%, the growth (K-562 leukemia) was 92.1% and the growth (MALME-3M melanoma) was 105%. The growth (MDA-MB-231 breast) was 104%, the growth (RXF 393 renal) was 111% and the growth (SF-268 CNS) was 98.6%. It also gave a growth (SF-295 CNS) of 103%, a growth (UACC-257 melanoma) of 94.4% and a growth (M14 melanoma) of 103%. It also gave a growth (HCT-15 colon) of 112%, a growth (HT29 colon) of 93.8% and a growth (SNB-75 CNS) of 90.9%. For the same compound, the growth (SNB-19 CNS) was 101%, the growth (U251 CNS) was 101% and the growth (PC-3 prostate) was 94.5%. The growth (SK-MEL-5 melanoma) was 102%, the growth (UACC-62 melanoma) was 86.9% and the growth (LOX IMVI melanoma) was 99.6%. It also gave a growth (SK-MEL-28 melanoma) of 106%.
`NC(N)=Nc1ccc(S(=O)(=O)O)cc1` was tested, and the growth (DU-145 prostate) was 131%, the growth (K-562 leukemia) was 92.2% and the growth (MALME-3M melanoma) was 103%. The growth (MDA-MB-231 breast) was 93.6%, the growth (RXF 393 renal) was 136% and the growth (SF-268 CNS) was 110%. It also gave a growth (SF-295 CNS) of 117%, a growth (UACC-257 melanoma) of 99.1% and a growth (M14 melanoma) of 110%. The growth (HCT-15 colon) was 102%, the growth (HT29 colon) was 111% and the growth (SNB-75 CNS) was 88.7%. It also gave a growth (SNB-19 CNS) of 90%, a growth (U251 CNS) of 111% and a growth (PC-3 prostate) of 99.1%. For the same compound, the growth (SK-MEL-5 melanoma) was 101%, the growth (UACC-62 melanoma) was 86.9% and the growth (LOX IMVI melanoma) was 96.5%. It also gave a growth (SK-MEL-28 melanoma) of 103%.
In the case of `C=C1CCC2C3(C)COC(c4cccc(Cl)c4)OC3CCC2(C)C1/C=C/C1=CCOC1=O` (stereo not given), the growth (DU-145 prostate) is reported as 79.1%, the growth (K-562 leukemia) is reported as 24.3% and the growth (MALME-3M melanoma) is reported as 84.6%. The growth (MDA-MB-231 breast) was 80.1%, the growth (RXF 393 renal) was 80.9% and the growth (SF-268 CNS) was 83.7%. The growth (SF-295 CNS) was 45.7%, the growth (UACC-257 melanoma) was 57.4% and the growth (M14 melanoma) was 83.6%. It also gave a growth (HCT-15 colon) of 59.1%, a growth (HT29 colon) of 56.9% and a growth (SNB-75 CNS) of 86.5%. For the same compound, the growth (SNB-19 CNS) was 77.3%, the growth (U251 CNS) was 69.4% and the growth (PC-3 prostate) was 44.2%. It also gave a growth (SK-MEL-5 melanoma) of 35%, a growth (UACC-62 melanoma) of 62.6% and a growth (LOX IMVI melanoma) of 52.1%. For the same compound, the growth (SK-MEL-28 melanoma) was 78.8%.
In the case of `CC(=O)C1=C(O)C=C2Oc3c(C(=O)/C=C/c4c(Cl)cccc4Cl)c(O)c(C)c(O)c3[C@]2(C)C1=O`, the growth (DU-145 prostate) is reported as 6.3% (active), the growth (K-562 leukemia) is reported as -26.7% (active) and the growth (MALME-3M melanoma) is reported as -67.7% (active). The growth (MDA-MB-231 breast) was -63.4% (active), the growth (RXF 393 renal) was -48.9% (active) and the growth (SF-268 CNS) was -20.4% (active). For the same compound, the growth (SF-295 CNS) was -37% (active), the growth (UACC-257 melanoma) was -37% (active) and the growth (M14 melanoma) was -10.9% (active). For the same compound, the growth (HCT-15 colon) was -50.4% (active), the growth (HT29 colon) was -18.5% (active) and the growth (SNB-75 CNS) was -22.3% (active). The growth (SNB-19 CNS) was -23.7% (active), the growth (U251 CNS) was -33% (active) and the growth (PC-3 prostate) was -3.69% (active). For the same compound, the growth (SK-MEL-5 melanoma) was -86.3% (active), the growth (UACC-62 melanoma) was -69.7% (active) and the growth (LOX IMVI melanoma) was -51.9% (active). The growth (SK-MEL-28 melanoma) was -60.1% (active).
With `N=c1c2ccccc2nc2n1CCCCC2` the growth (DU-145 prostate) was 118%, the growth (K-562 leukemia) was 121% and the growth (MALME-3M melanoma) was 107%. For the same compound, the growth (MDA-MB-231 breast) was 110%, the growth (RXF 393 renal) was 110% and the growth (SF-268 CNS) was 106%. It also gave a growth (SF-295 CNS) of 109%, a growth (UACC-257 melanoma) of 110% and a growth (M14 melanoma) of 108%. The growth (HCT-15 colon) was 110%, the growth (HT29 colon) was 110% and the growth (SNB-75 CNS) was 99.7%. For the same compound, the growth (SNB-19 CNS) was 103%, the growth (U251 CNS) was 101% and the growth (PC-3 prostate) was 116%. For the same compound, the growth (SK-MEL-5 melanoma) was 100%, the growth (UACC-62 melanoma) was 106% and the growth (LOX IMVI melanoma) was 106%. It also gave a growth (SK-MEL-28 melanoma) of 103%.
In the case of `CC(=O)C1=C(O)C=C2Oc3c(C(=O)/C=C/c4cc(Cl)cc(Cl)c4)c(O)c(C)c(O)c3[C@]2(C)C1=O`, the growth (DU-145 prostate) is reported as -3.76% (active), the growth (K-562 leukemia) is reported as -16.2% (active) and the growth (MALME-3M melanoma) is reported as -62.4% (active). The growth (MDA-MB-231 breast) was -30.9% (active), the growth (RXF 393 renal) was -40.4% (active) and the growth (SF-268 CNS) was -21.4% (active). For the same compound, the growth (SF-295 CNS) was -18.7% (active), the growth (UACC-257 melanoma) was -19.6% (active) and the growth (M14 melanoma) was -32.8% (active). For the same compound, the growth (HCT-15 colon) was -35.5% (active), the growth (HT29 colon) was -23.5% (active) and the growth (SNB-75 CNS) was -39.9% (active). For the same compound, the growth (SNB-19 CNS) was -24.4% (active), the growth (U251 CNS) was -29.9% (active) and the growth (PC-3 prostate) was -21.1% (active). For the same compound, the growth (SK-MEL-5 melanoma) was -89.2% (active), the growth (UACC-62 melanoma) was -71.2% (active) and the growth (LOX IMVI melanoma) was -54% (active). The growth (SK-MEL-28 melanoma) was -36.1% (active).
